# Assay results published in PubChem BioAssay.
# Active and inactive are the calls of the source.
# Key:
# [1] = test system: XIP peptide (Xip251-270) binding; assay: XIP fragment 251-270 binding compounds – biochemical, small-molecule microarray, fluorescence 635/667 nm, 0.1 µg/mL protein, primary screen (AID 1182); conditions: fluorescent protein binding, 635 nm, higher = more signal, called active from +8 up or from −8 down
# [2] = test system: XIP peptide (Xip251-270); assay: compounds binding XIP fragment 251-270 – biochemical, small-molecule microarray, fluorescence 635/667 nm, 0.5 µg/mL protein, primary screen (AID 1183); conditions: fluorescence 635 nm, higher = more signal
# [3] = blood-stage malaria parasite viability loss – strain 3D7, DAPI fluorescence, 100 nL, primary screen (AID 1184);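 also: parasites grown inside human red blood cells in medium with human serum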; conditions: P. falciparum 3D7 growth, 3 d, higher = more signal
# [4] = molecular target: Homeobox protein Hox-A13 (Mus musculus) (UniProt Q62424); assay: disruptors of Hoxa13 oligonucleotide interaction – biochemical, fluorescence polarization, labeled oligonucleotide, primary screen (AID 1185); conditions: Hoxa13:DNA binding, 15 min, higher = more signal, called active from +8 up or from −8 down
# Chain of Homeobox protein Hox-A13 (Mus musculus) (Q62424 whole entry, looked up): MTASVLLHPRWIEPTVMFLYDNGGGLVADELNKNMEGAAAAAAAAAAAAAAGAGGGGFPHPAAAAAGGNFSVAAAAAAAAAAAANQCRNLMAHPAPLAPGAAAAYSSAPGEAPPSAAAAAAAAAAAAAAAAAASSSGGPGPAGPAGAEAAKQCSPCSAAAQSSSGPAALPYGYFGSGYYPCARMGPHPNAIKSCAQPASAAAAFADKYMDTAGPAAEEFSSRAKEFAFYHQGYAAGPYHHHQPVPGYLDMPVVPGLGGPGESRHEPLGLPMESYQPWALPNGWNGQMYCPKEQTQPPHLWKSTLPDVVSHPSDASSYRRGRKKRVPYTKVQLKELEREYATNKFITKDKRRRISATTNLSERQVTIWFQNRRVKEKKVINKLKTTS
SMILES,composite z-score [1],composite z-score [2],z-score [3],z-score [4]
O=C1[C@H]2[C@H]3[C@H](O)[C@H](O)CC(=NOCc4ccccc4)[C@@H]3CC[C@H]2C(=O)N1C[C@@H]1CCCO1,-0.308 (inactive),0.625,-0.0671,-1.49 (inactive)
CCOC(=O)[C@H](CC(C)C)NC(=O)CCC1CC(OC(=O)NCc2ccc3c(c2)OCO3)CC2(CCCC(COC(=O)NCC3CCCCC3)O2)O1 (stereo not given in full),0.269 (inactive),0.0826,-1.77,-6.18 (inactive)
CO[C@H]1COC(=O)CCC[C@@H](C)[C@H](OC)COC(=O)[C@@H]2CCCN2C(=O)CC=C[C@@H]1C,0.0072 (inactive),0.497,-0.74,-0.0208 (inactive)
COC(=O)CC=C[C@@H](C)[C@@H](C=NO[C@H](C)c1cn([C@H](CO)Cc2ccccc2)nn1)OC,0.312 (inactive),0.367,-0.866,-1.89 (inactive)
COc1cccc([C@H]2Oc3ccc(OC)cc3C(=NOC[C@@H](O)COCc3ccco3)[C@@H]2O)c1,0.252 (inactive),-1.5,0.563,-5.25 (inactive)
C[C@@H](c1ccccc1)N1C(=O)[C@H]2[C@H]3[C@H](O)[C@H](O)CC(=O)[C@H]3CC[C@H]2C1=O,-0.286 (inactive),0.251,0.676,0.0632 (inactive)
CC(C)CON=C1[C@H]2CCn3c(=O)n(Cc4cc5c(cc4Cl)OCO5)c(=O)n3[C@H]2[C@H](O)[C@@H]2O[C@H]12,0.26 (inactive),0.368,-1.17,1.8 (inactive)
CO[C@H]1COC(=O)[C@@H](C)COC(=O)[C@@H](OCc2ccccc2)C=C[C@@H]1C,0.224 (inactive),0.204,-0.66,-0.618 (inactive)
O=C1CCCC(C2=CCCCC2=O)C1 (stereo not given),-0.273 (inactive),0.0997,0.488,-1.63 (inactive)
CCCCC#C[C@@H]1C=C[C@H](Oc2cc(OC)c(OC)c(OC)c2)[C@@H](COC(=O)OCC)O1,0.392 (inactive),0.355,0.421,-5.07 (inactive)
CON=C(C)CCC(=O)OC[C@H]1O[C@H](c2ccccc2)C=C[C@@H]1Oc1ccc(OC)cc1,0.103 (inactive),0.19,-0.442,-4.5 (inactive)
O=C1[C@H]2[C@H]3[C@H](O)[C@H](O)CC(=NOCc4ccccc4)[C@@H]3CC[C@H]2C(=O)N1Cc1ccc2c(c1)OCO2,0.135 (inactive),0.2,-0.364,-3.53 (inactive)
C[C@@H](ON=C1[C@H]2CCn3c(=O)n(-c4ccccc4)c(=O)n3[C@H]2[C@H](O)[C@@H]2O[C@H]12)c1cn([C@@H]2COC[C@H]2O)nn1,-0.24 (inactive),0.324,0.0979,-2.77 (inactive)
C[C@H]1CC[C@H]2C(=O)OC(CO)CN2[C@@H]1c1ccc(Br)cc1 (stereo not given in full),0.201 (inactive),0.115,-0.296,-0.52 (inactive)
COc1ccc(O[C@H]2C=C[C@@H](c3ccccc3)O[C@@H]2CON=C(C)CCC(=O)OC[C@H]2O[C@H](c3ccccc3)C=C[C@@H]2Oc2ccc(OC)cc2)cc1,0.392 (inactive),-0.0127,-1.61,-0.19 (inactive)
CO[C@H]1COC(=O)[C@@H]2CCCN2C(=O)CC=C[C@@H](C)[C@H](OC)COC(=O)[C@@H](OCc2ccccc2)C=C[C@@H]1C,0.0932 (inactive),0.789,-1.42,-1.53 (inactive)
COc1ccc(O[C@H]2C=C[C@@H](c3ccccc3)O[C@@H]2COC(=O)CCC(C)=NOC(C)CN2CCCc3nc(C)c(C)cc32)cc1 (stereo not given in full),0.53 (inactive),0.552,-1.95,-5.13 (inactive)
O=C1C2=CC[C@H]3C(=O)N(c4cccc(Oc5ccccc5)c4)C(=O)[C@H]3[C@H]2[C@H](O)[C@@H]2O[C@H]12,-0.0743 (inactive),0.182,0.86,-2.99 (inactive)
COC(=O)[C@@H]1CC[C@H](C)[C@@H](c2ccc(C)cc2)N1C(=O)c1ccc(C=NO[C@@H](C)c2cn([C@H](CO)Cc3ccccc3)nn2)cc1,-0.0658 (inactive),0.739,-0.309,-5.13 (inactive)
CCCNC(=O)OC[C@H]1O[C@H](CCON=C(C)C)C=C[C@@H]1Oc1ccc(OC)cc1,0.771 (inactive),0.219,1.07,0.928 (inactive)
COC(=O)[C@H](C)NC(=O)CCC1CC(OC(=O)NCc2ccc3c(c2)OCO3)CC2(CCCC(COC(=O)NCC(c3ccccc3)c3ccccc3)O2)O1 (stereo not given in full),1.93 (inactive),0.699,-1.77,-6.84 (inactive)
COC(=O)C1=C(C)N(Cc2ccccc2)[C@]23O[C@](C(=O)OC)(C(=O)N2[C@@H]1c1ccccc1)C(C(=O)OC)=C3C(=O)OC,1.49 (inactive),0.435,-1.08,-3.67 (inactive)
CCc1cc2c(nc1CC)CCN(CCC(C)=NO[C@H](C)c1cn([C@H](CO)Cc3ccccc3)nn1)C2,0.076 (inactive),0.284,-1.91,-5.78 (inactive)

SMILES,composite z-score [1],composite z-score [2],z-score [3],z-score [4]
COc1cccc([C@@H]2Oc3ccc(OC)cc3C(=O)[C@H]2O)c1,0.565 (inactive),0.65,-1.09,-0.169 (inactive)
COc1cc(O)c(C(=O)C=Cc2ccc3c(c2)OCO3)c(OC)c1,-0.156 (inactive),-0.218,-0.973,-0.978 (inactive)
CCOC(=O)[C@H](Cc1ccccc1)NC(=O)CCC1CC(OC(=O)NCc2cccc3ccccc23)CC2(CCCC(COC(=O)NCC(c3ccccc3)c3ccccc3)O2)O1 (stereo not given in full),0.2 (inactive),0.366,-1.83,-4.93 (inactive)
C[C@@H](c1ccccc1)N1C(=O)[C@H]2[C@H]3[C@H](O)[C@H](O)CC(=NO[C@@H]4O[C@H](CO)[C@@H](O)[C@H](O)[C@H]4O)[C@@H]3CC[C@H]2C1=O,-0.0769 (inactive),0.438,-2.33,0.174 (inactive)
COc1ccc(O[C@@H]2[C@H](O)CO[C@H]2C=Cc2ccccc2)cc1,0.266 (inactive),-0.0143,0.465,-1.16 (inactive)
COC(=O)CC=C[C@@H](C)[C@@H](C=NO[C@H](C)c1cn([C@H](CO)Cc2ccccc2)nn1)NS(=O)(=O)c1ccc(C)cc1,-0.418 (inactive),0.126,0.346,-6.42 (inactive)
COC(=O)[C@H](C)NC(=O)CCC1CC(OC(=O)NCc2ccc3c(c2)OCO3)CC2(CCCC(COC(=O)NCc3cccc(C(F)(F)F)c3)O2)O1 (stereo not given in full),0.2 (inactive),0.717,-2.06,-5.57 (inactive)
CO[C@H]1COC(=O)CC=C[C@H](C)COC(=O)[C@@H](C)NC(=O)CC=C[C@@H]1C,0.0921 (inactive),0.424,-1.19,-1.07 (inactive)
CC(C)CON=C1C[C@@H](O)[C@@H](O)[C@@H]2[C@@H]3C(=O)N(C4CCCCC4)C(=O)[C@@H]3CC[C@H]12,0.273 (inactive),0.793,-0.0504,0.866 (inactive)
CC(CCN1CCCCc2nc(C)c(C)cc21)=NO[C@@H](C)c1cn([C@H](CO)Cc2ccccc2)nn1,0.305 (inactive),0.521,-0.257,-4.4 (inactive)
COC(=O)[C@@H]1CC[C@H](C)[C@@H](c2ccc(C)cc2)N1C(=O)c1ccc(C=NO[C@@H]2O[C@H](COC(C)=O)[C@@H](OC(C)=O)[C@H](OC(C)=O)[C@H]2OC(C)=O)cc1,-0.279 (inactive),0.649,-1.4,0.102 (inactive)
O=C1[C@H]2[C@H]3[C@H](O)[C@H](O)CC(=NOC[C@@H](O)COCc4ccco4)[C@@H]3CC[C@H]2C(=O)N1C[C@@H]1CCCO1,0.0071 (inactive),0.791,0.965,0.515 (inactive)
C=C(C)C(=O)OCC1CN2[C@@H](CC[C@@H](C)[C@@H]2c2ccc(Br)cc2)C(=O)O1 (stereo not given in full),-0.0135 (inactive),0.446,-0.19,-1.71 (inactive)
CC[C@@H](c1ccccc1)n1c(=O)n2n(c1=O)[C@H]1[C@H](O)[C@@H]3O[C@@H]3C(=O)[C@H]1CC2,-0.144 (inactive),0.0999,-1.22,-1.59 (inactive)
COC(=O)[C@H]1O[C@@H](c2c(OC)c(OC)c(C)c(OC)c2OC)[C@H](C)[C@@H](O)[C@H]1C,0.498 (inactive),0.486,0.0136,0.6 (inactive)
O=c1n(Cc2cc3c(cc2Cl)OCO3)c(=O)n2n1CC[C@@H]1C(=NOCc3ccccc3)[C@H]3O[C@H]3[C@@H](O)[C@@H]12,0.0872 (inactive),-0.0262,0.0783,0.962 (inactive)
COC(=O)CC=C[C@H](C)[C@@H](OCc1cccc(Br)c1)[C@@H](C)[C@H](OC)C1CCCCC1,0.685 (inactive),0.768,0.536,0.0373 (inactive)
CO[C@H]1COC(=O)CC=C[C@H](C)[C@@H](OC)COC(=O)[C@@H](C)NC(=O)CC=C[C@@H]1C,-0.303 (inactive),0.54,-0.297,-1.25 (inactive)
C#CCCCON=C1C[C@@H](O)[C@@H](O)[C@@H]2[C@@H]3C(=O)N(CC)C(=O)[C@@H]3CC[C@@H]12,0.901 (inactive),0.555,-0.0961,-0.918 (inactive)
O=C1CCCC=C1C(O)CCOC(c1ccccc1)(c1ccccc1)c1ccccc1 (stereo not given),-0.0848 (inactive),-0.364,-1.1,-4.61 (inactive)
CO[C@H]1COC(=O)CC=C[C@@H](C)[C@H](NS(=O)(=O)c2ccc(C)cc2)COC(=O)CCC[C@@H]1C,0.0922 (inactive),0.231,1.19,-0.499 (inactive)
CC(C)=NOC[C@@H](C)[C@H](OCc1ccccc1)C(C)C,-0.0088 (inactive),0.177,-0.89,1.47 (inactive)
